Results on 25 compounds are retold here after PubChem BioAssay (NCATS).

Each structure is given as a SMILES string. Values without a mark were called inactive. For some assays here: Potency and affinity values are given separately. Active and inactive are the calls of the source. How the calls were made is not given here.

The conditions of experiment [1]: Ebola virus entry assay, green fluorescence channel.
For experiment [2] the following is noted: Ebola virus entry assay, blue channel fluorescence.
The conditions of experiment [3]: Ebola virus entry assay, ratio channel.
For experiment [4] the following is noted: Ebola virus entry assay, green channel fluorescence.
The conditions of experiment [5]: Ebola virus entry assay, reporter ratio channel; Channel type: primary.
Wherever efficacy is given: 0% is about no effect.

As to `Cn1cnc2c1c(=O)[nH]c(=O)n2C`, the efficacy in experiment [1] was -13.7%. The call in experiment [2], in experiment [3], in experiment [4] and in experiment [5] was inactive.

`C[C@]12CC[C@@H]3c4ccc(O)cc4CC[C@H]3[C@@H]1CCC2=O`: the efficacy in experiment [1] was 55%. For the same compound, the AC50 in experiment [2] is 3.55 µM (active); in experiment [3], 10 µM (active); in experiment [5] it was 10 µM (active). The result in experiment [4] was inactive.

For the compound `CCN(CC)CCOc1ccc2c(c1)C(=O)c1cc(OCCN(CC)CC)ccc1-2`, the efficacy in experiment [1] is 9%. The AC50 in experiment [2], in experiment [3] and in experiment [5] was 1.41 µM (active) in each case. The compound was called inactive in experiment [4].

In the case of `Cc1cccc(OCC(O)CNC(C)(C)C)c1C` (stereo not given), in experiment [1], the efficacy is -12.5%. Further, the AC50 in experiment [2] and in experiment [5] was 39.8 µM (active) each time. In addition, the outcome in experiment [3] and in experiment [4] was inactive.

In the case of `CC(C)=CCOc1ccc(/C=C/C(=O)c2ccc(OCC=C(C)C)cc2OCC(=O)O)cc1`, the efficacy in experiment [1] was -15.5%. Also, the outcome in experiment [2], in experiment [3], in experiment [4] and in experiment [5] was inactive.

For the compound `O=C(Nc1ccc(Cl)cc1)Nc1ccc(Cl)c(Cl)c1`, in experiment [1], the efficacy was -28.2%. Further, the AC50 is 15.8 µM (active) in experiment [2], 12.6 µM (active) in experiment [3] and 12.6 µM (active) in experiment [5]. The result in experiment [4] was inactive.

`CCOc1ccc2nc(S(N)(=O)=O)sc2c1`: the efficacy in experiment [1] is 31.6%. Further, the result in experiment [2], in experiment [3], in experiment [4] and in experiment [5] was inactive.

Regarding `CN(Cc1ccc(C(C)(C)C)cc1)Cc1cccc2ccccc12`, the efficacy in experiment [1] was -29.5%. The AC50 was 35.5 µM (active) in experiment [2] and 39.8 µM (active) in experiment [5]. In addition, the result in experiment [3] and in experiment [4] was inactive.

Consider `Oc1ccc(Cl)cc1Sc1cc(Cl)ccc1O`, for which, in experiment [1], the efficacy is -28.7%. Further, the AC50 in experiment [2] was 10 µM (active); in experiment [3], 15.8 µM (active); in experiment [5], 15.8 µM (active). Besides, the call in experiment [4] was inactive.

On to `OC(CCN1CCCCC1)(c1ccccc1)C1CC2C=CC1C2` (stereo not given), for which the efficacy in experiment [1] was -14.6%. Moreover, the half-maximal activity concentration (AC50) in experiment [2] was 12.6 µM (active). The outcome in experiment [3], in experiment [4] and in experiment [5] was inactive.

Take `COC(=O)C1=C(C)NC(C)=C(C(=O)O[C@@H]2CCCN(Cc3ccccc3)C2)[C@@H]1c1cccc([N+](=O)[O-])c1`: the efficacy in experiment [1] was 39.4%. In addition, the AC50 in experiment [2] is 39.8 µM (active); in experiment [5], 35.5 µM (active). For the same compound, the result in experiment [3] and in experiment [4] was inactive.

For the compound `CC(Cc1cccc(C(F)(F)F)c1)NCCOC(=O)c1ccccc1` (stereo not given), in experiment [1], the efficacy was 23%. Also, the results for the AC50 in experiment [2], in experiment [3] and in experiment [5] were 31.6 µM (active), 28.2 µM (active) and 28.2 µM (active), respectively. The compound was called inactive in experiment [4].

Regarding `Cc1ccc(C(=O)Nc2ccc(S(=O)(=O)O)c3cc(S(=O)(=O)O)cc(S(=O)(=O)O)c23)cc1NC(=O)c1cccc(NC(=O)Nc2cccc(C(=O)Nc3cc(C(=O)Nc4ccc(S(=O)(=O)O)c5cc(S(=O)(=O)O)cc(S(=O)(=O)O)c45)ccc3C)c2)c1`, in experiment [1], the efficacy was 21.5%. Further, the AC50 is 39.8 µM (active) in experiment [2], 20 µM (active) in experiment [3] and 20 µM (active) in experiment [5]. Moreover, the compound was classed as inactive in experiment [4].

`C=CC[N+]1([C@H]2C[C@H]3[C@@H]4CC[C@H]5C[C@H](OC(C)=O)[C@@H](N6CCCCC6)C[C@]5(C)[C@H]4CC[C@]3(C)[C@H]2OC(=O)CC)CCCCC1`: in experiment [1], the efficacy was 47.7%. For the same compound, the AC50 in experiment [2] was 14.1 µM (active); in experiment [5], 28.2 µM (active). For the same compound, the result in experiment [3] and in experiment [4] was inactive.

For `CCC(C)(C)c1ccc(CC(C)CN2C[C@@H](C)O[C@@H](C)C2)cc1` (stereo not given in full), the efficacy in experiment [1] was -29.5%. Further, the AC50 in experiment [2] and in experiment [5] was 39.8 µM (active) each time. For the same compound, the outcome in experiment [3] and in experiment [4] was inactive.

For the compound `Cc1c(N)cccc1C(F)(F)F`, the efficacy in experiment [1] was 32.5%. The call in experiment [2], in experiment [3], in experiment [4] and in experiment [5] was inactive.

For the compound `c1ccc(CCNc2nc(-c3ccccc3)cs2)cc1`, the efficacy in experiment [1] is 29.5%. Also, the AC50 in experiment [2] and in experiment [5] was 39.8 µM (active) throughout. Besides, the outcome in experiment [3] and in experiment [4] was inactive.

As to `CCCCN=C(N)N=C(N)N`, the efficacy in experiment [1] is 24.1%. In addition, the outcome in experiment [2], in experiment [3], in experiment [4] and in experiment [5] was inactive.

Turning to `CCN(CC)CCSC(=O)C(c1ccccc1)c1ccccc1`, the efficacy in experiment [1] is -29.7%. Also, the half-maximal activity concentration (AC50) is 31.6 µM (active) in experiment [2] and 39.8 µM (active) in experiment [5]. The outcome in experiment [3] and in experiment [4] was inactive.

`O=C(O)Cc1ccc(CCNS(=O)(=O)c2ccc(Cl)cc2)cc1`: the efficacy in experiment [1] was 18.5%. The compound was classed as inactive in experiment [2], in experiment [3], in experiment [4] and in experiment [5].

As for `CCOC(=O)c1c(N)sc2c1CCN(Cc1ccccc1)C2`, in experiment [1], the efficacy is 21.5%. In addition, the compound was classed as inactive in experiment [2], in experiment [3], in experiment [4] and in experiment [5].

As for `COc1ccc2cc3[n+](cc2c1OC)CCc1cc2c(cc1-3)OCO2`, in experiment [1], the efficacy was 30.3%. Besides, the compound was classed as inactive in experiment [2], in experiment [3], in experiment [4] and in experiment [5].

As to `COc1ccc(CN2CCN(C(c3ccc(F)cc3)c3ccc(F)cc3)CC2)c(OC)c1OC`, the efficacy in experiment [1] is 25.5%. Also, the concentration at half-maximal activity (AC50) in experiment [2] was 7.08 µM (active); in experiment [3], 10 µM (active); in experiment [5] it was 10 µM (active). Further, the outcome in experiment [4] was inactive.

As to `Cc1cc(=O)oc2cc(O)ccc12`, in experiment [1], the efficacy was -26.6%. The outcome in experiment [2], in experiment [3], in experiment [4] and in experiment [5] was inactive.

`COC(=O)[C@H]1[C@H]2C[C@@H]3c4[nH]c5cc(OC)ccc5c4CCN3C[C@H]2C[C@@H](OC(=O)/C=C/c2ccc(O)c(OC)c2)[C@@H]1OC`: the efficacy in experiment [1] is -80.1%. In addition, the AC50 in experiment [2] was 3.55 µM (active); in experiment [3], 3.16 µM (active); in experiment [5], 3.16 µM (active). For the same compound, in experiment [4], the compound was classed as inactive.

As a reminder, the AC50 is the concentration giving half of the maximal activity seen.
